# Laboratory results published in PubChem BioAssay.
# Values without a mark were called inactive. How the calls were made is not given here.
# Biological target: Pantothenate synthetase (Mycobacterium tuberculosis (strain ATCC 25618 / H37Rv)) (UniProt P9WIL5)
# Assay: Coupled enzyme confirmation of inhibitors against recombinant Mtb PanC (AID 375);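 further: 0% = full reaction with vehicle and 100% = no enzyme background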
# Settings: coupled enzyme assay; at 10 µM, stronger effect = higher value
# Pantothenate synthetase (Mycobacterium tuberculosis (strain ATCC 25618 / H37Rv)), sequence (P9WIL5 whole entry, looked up): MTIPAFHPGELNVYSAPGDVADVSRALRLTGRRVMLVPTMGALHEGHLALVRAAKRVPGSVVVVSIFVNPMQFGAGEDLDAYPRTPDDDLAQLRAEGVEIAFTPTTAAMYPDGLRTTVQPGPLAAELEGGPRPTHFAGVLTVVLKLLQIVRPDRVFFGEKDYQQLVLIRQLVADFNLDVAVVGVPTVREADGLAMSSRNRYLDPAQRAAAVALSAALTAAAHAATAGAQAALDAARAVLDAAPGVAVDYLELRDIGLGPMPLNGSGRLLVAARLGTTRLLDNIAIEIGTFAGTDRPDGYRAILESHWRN
row,SMILES,inhibition
1,CSc1nc(C)c(C(=O)Nc2ccccc2)c(C)c1C#N,0%
2,CCOC(=O)c1cnc(C(C)(C)C)[nH]c1=O,10%
3,CCC1Oc2ccccc2N(CC(=O)Nc2ccc(OC)cc2OC)C1=O (stereo not given),0%
4,Cc1nc2ccc(S(=O)(=O)NC(C(=O)Nc3nccs3)C(C)C)cc2s1 (stereo not given),0%
5,COc1ccc2c(c1)CCc1c(C(=O)NCc3cccnc3)noc1-2,0%
